Six sequences from article PMC11006913 can be followed below.

Common to all, as to experiment: PBM; 200 nM protein, PBS
Holding throughout (details): dsDNA, one strand shown

Experiment [1] has as its target HOXB9 (Homo sapiens, UniProt P17482 171-250, T197M).
Experiment [2] has as its target HOXA4 (Homo sapiens, UniProt Q00056 201-287, W262R).
Experiment [3] has as its target T1, VENTX (Homo sapiens, UniProt O95231 78-163).
T1 sequence: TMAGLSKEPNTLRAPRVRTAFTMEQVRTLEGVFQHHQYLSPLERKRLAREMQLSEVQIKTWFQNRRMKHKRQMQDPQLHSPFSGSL

Experiment [4] concerns the target HOXA7 (Homo sapiens, UniProt P31268 116-202).
The target in experiment [5] is HOXB6 (Homo sapiens, UniProt P17509 132-218, K202E).
In experiment [6] the target is HOXA4 (Homo sapiens, UniProt Q00056 201-287).
Experiment [7] deals with HOXC10 (Homo sapiens, UniProt Q9NYD6 254-340, K271E).
Experiment [8] addresses VAX1 (Homo sapiens, UniProt Q5SQQ9 86-172).
Experiment [9] concerns the target T2, PAX4 (Homo sapiens, UniProt O43316 9-242, R227W).
T2 sequence: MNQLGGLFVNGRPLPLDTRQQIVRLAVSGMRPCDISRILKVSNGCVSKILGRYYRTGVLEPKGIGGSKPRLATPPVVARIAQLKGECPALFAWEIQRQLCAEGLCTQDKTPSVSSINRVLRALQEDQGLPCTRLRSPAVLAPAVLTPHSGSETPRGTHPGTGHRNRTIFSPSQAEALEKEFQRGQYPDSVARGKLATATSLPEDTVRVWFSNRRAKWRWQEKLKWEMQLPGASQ

Experiment [10] concerns the target HOXA2 (Homo sapiens, UniProt O43364 129-215, Y150S).
Experiment [11] addresses HOXA7 (Homo sapiens, UniProt P31268 116-202, W177C).
Experiment [12] concerns the target HOXA2 (Homo sapiens, UniProt O43364 129-215).
Experiment [13] concerns the target HOXB6 (Homo sapiens, UniProt P17509 132-218).
Experiment [14] concerns the target HOXC9 (Homo sapiens, UniProt P31274 178-260, K195R).
Experiment [15] has as its target HOXC10 (Homo sapiens, UniProt Q9NYD6 254-340).
Experiment [16] deals with HOXB9 (Homo sapiens, UniProt P17482 171-250).
In experiment [17] the target is HOXC9 (Homo sapiens, UniProt P31274 178-260).
Experiment [18] has as its target HOXC9 (Homo sapiens, UniProt P31274 178-260, R193K).
Experiment [19] addresses HOXB9 (Homo sapiens, UniProt P17482 171-250, R186Q).
Experiment [20] concerns the target HOXC9 (Homo sapiens, UniProt P31274 178-260, R222W).

HOXB6 (Homo sapiens, UniProt P17509 132-218, K202E), sequence (P17509 132-218 K202E): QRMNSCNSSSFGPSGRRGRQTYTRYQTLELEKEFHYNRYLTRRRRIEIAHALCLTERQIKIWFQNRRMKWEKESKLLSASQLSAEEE
HOXA2 (Homo sapiens, UniProt O43364 129-215, Y150S), sequence (O43364 129-215 Y150S): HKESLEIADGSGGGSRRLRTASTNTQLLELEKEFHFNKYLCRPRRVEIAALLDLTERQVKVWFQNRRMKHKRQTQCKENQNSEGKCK
HOXA2 (Homo sapiens, UniProt O43364 129-215), sequence (O43364 129-215): as the sequence (O43364 129-215 Y150S) above, with S22Y counted along it
HOXA7 (Homo sapiens, UniProt P31268 116-202, W177C), sequence (P31268 116-202 W177C): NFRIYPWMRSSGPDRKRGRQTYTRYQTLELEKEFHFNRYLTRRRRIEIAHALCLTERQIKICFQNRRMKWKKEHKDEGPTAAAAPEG
VAX1, sequence (Q5SQQ9 86-172): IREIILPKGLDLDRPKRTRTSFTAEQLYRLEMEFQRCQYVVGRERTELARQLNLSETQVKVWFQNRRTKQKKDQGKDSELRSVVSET
HOXB9 (Homo sapiens, UniProt P17482 171-250, T197M), sequence (P17482 171-250 T197M): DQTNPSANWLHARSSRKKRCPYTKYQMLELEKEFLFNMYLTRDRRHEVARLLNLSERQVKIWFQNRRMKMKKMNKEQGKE
HOXA4 (Homo sapiens, UniProt Q00056 201-287, W262R), sequence (Q00056 201-287 W262R): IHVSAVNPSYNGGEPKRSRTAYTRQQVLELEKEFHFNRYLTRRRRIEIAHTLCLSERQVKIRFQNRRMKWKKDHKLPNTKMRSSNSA
HOXA7 (Homo sapiens, UniProt P31268 116-202), sequence (P31268 116-202): as the sequence (P31268 116-202 W177C) above, with C62W counted along it
HOXB6 (Homo sapiens, UniProt P17509 132-218), sequence (P17509 132-218): as the sequence (P17509 132-218 K202E) above, with E71K counted along it
HOXA4 (Homo sapiens, UniProt Q00056 201-287), sequence (Q00056 201-287): as the sequence (Q00056 201-287 W262R) above, with R62W counted along it
HOXC10 (Homo sapiens, UniProt Q9NYD6 254-340, K271E), sequence (Q9NYD6 254-340 K271E): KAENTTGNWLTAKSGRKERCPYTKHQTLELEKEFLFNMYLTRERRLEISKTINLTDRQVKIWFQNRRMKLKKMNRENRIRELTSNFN
HOXC10 (Homo sapiens, UniProt Q9NYD6 254-340), sequence (Q9NYD6 254-340): as the sequence (Q9NYD6 254-340 K271E) above, with E18K counted along it
HOXC9 (Homo sapiens, UniProt P31274 178-260, K195R), sequence (P31274 178-260 K195R): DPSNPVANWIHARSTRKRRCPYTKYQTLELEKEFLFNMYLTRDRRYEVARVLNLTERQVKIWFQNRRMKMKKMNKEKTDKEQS
HOXB9 (Homo sapiens, UniProt P17482 171-250, R186Q), sequence (P17482 171-250 R186Q): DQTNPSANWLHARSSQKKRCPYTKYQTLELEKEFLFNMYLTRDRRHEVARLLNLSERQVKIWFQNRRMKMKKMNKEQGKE
HOXB9 (Homo sapiens, UniProt P17482 171-250), sequence (P17482 171-250): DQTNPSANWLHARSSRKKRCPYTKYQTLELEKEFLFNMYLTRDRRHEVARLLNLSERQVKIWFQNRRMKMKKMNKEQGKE
HOXC9 (Homo sapiens, UniProt P31274 178-260, R222W), sequence (P31274 178-260 R222W): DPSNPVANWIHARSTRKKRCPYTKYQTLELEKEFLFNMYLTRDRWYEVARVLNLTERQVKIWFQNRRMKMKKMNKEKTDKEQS
HOXC9 (Homo sapiens, UniProt P31274 178-260), sequence (P31274 178-260): as the sequence (P31274 178-260 R222W) above, with W45R counted along it
HOXC9 (Homo sapiens, UniProt P31274 178-260, R193K), sequence (P31274 178-260 R193K): as the sequence (P31274 178-260 R222W) above, with R16K, W45R counted along it

With TAATTAGA, the binding signal in experiment [1] is 10.1 upbm affinity estimate (log intensity, higher = more binding, comparable within an allelic series); in experiment [2] it was 10.8 upbm affinity estimate (log intensity, higher = more binding, comparable within an allelic series); in experiment [3], 13 upbm affinity estimate (log intensity, higher = more binding, comparable within an allelic series); in [4] it was 11.5 upbm affinity estimate (log intensity, higher = more binding, comparable within an allelic series); in [5] it was 10 upbm affinity estimate (log intensity, higher = more binding, comparable within an allelic series); in experiment [6], 14.1 upbm affinity estimate (log intensity, higher = more binding, comparable within an allelic series). The binding signal in experiment [7] was 11.8 upbm affinity estimate (log intensity, higher = more binding, comparable within an allelic series); in [8] it was 13.8 upbm affinity estimate (log intensity, higher = more binding, comparable within an allelic series); in [9] it was 11.5 upbm affinity estimate (log intensity, higher = more binding, comparable within an allelic series); in experiment [10], 11 upbm affinity estimate (log intensity, higher = more binding, comparable within an allelic series); in [11], 8.87 upbm affinity estimate (log intensity, higher = more binding, comparable within an allelic series); in experiment [12], 13.1 upbm affinity estimate (log intensity, higher = more binding, comparable within an allelic series). In experiment [13], the binding signal is 12 upbm affinity estimate (log intensity, higher = more binding, comparable within an allelic series).

On to CAATTAAA, for which the binding signal in experiment [1] is 10.2 upbm affinity estimate (log intensity, higher = more binding, comparable within an allelic series); in [2], 10.5 upbm affinity estimate (log intensity, higher = more binding, comparable within an allelic series); in experiment [14], 12.9 upbm affinity estimate (log intensity, higher = more binding, comparable within an allelic series); in experiment [3], 12.3 upbm affinity estimate (log intensity, higher = more binding, comparable within an allelic series); in experiment [4] it was 11.8 upbm affinity estimate (log intensity, higher = more binding, comparable within an allelic series); in [15], 12.5 upbm affinity estimate (log intensity, higher = more binding, comparable within an allelic series). Moreover, the binding signal is 10 upbm affinity estimate (log intensity, higher = more binding, comparable within an allelic series) in [5]; 12.3 upbm affinity estimate (log intensity, higher = more binding, comparable within an allelic series) in experiment [16]; 12.9 upbm affinity estimate (log intensity, higher = more binding, comparable within an allelic series) in experiment [17]; 12.8 upbm affinity estimate (log intensity, higher = more binding, comparable within an allelic series) in [18]; 13.6 upbm affinity estimate (log intensity, higher = more binding, comparable within an allelic series) in experiment [6]; 12.3 upbm affinity estimate (log intensity, higher = more binding, comparable within an allelic series) in [7]. The binding signal in [8] was 12.8 upbm affinity estimate (log intensity, higher = more binding, comparable within an allelic series); in [19], 12 upbm affinity estimate (log intensity, higher = more binding, comparable within an allelic series); in experiment [20], 11.3 upbm affinity estimate (log intensity, higher = more binding, comparable within an allelic series); in [11], 8.84 upbm affinity estimate (log intensity, higher = more binding, comparable within an allelic series); in experiment [13], 12.1 upbm affinity estimate (log intensity, higher = more binding, comparable within an allelic series).

In the case of CAATTAGC, the binding signal was 10.5 upbm affinity estimate (log intensity, higher = more binding, comparable within an allelic series) in [2]; 13.1 upbm affinity estimate (log intensity, higher = more binding, comparable within an allelic series) in experiment [3]; 11.3 upbm affinity estimate (log intensity, higher = more binding, comparable within an allelic series) in experiment [4]; 13.9 upbm affinity estimate (log intensity, higher = more binding, comparable within an allelic series) in experiment [6]; 13.5 upbm affinity estimate (log intensity, higher = more binding, comparable within an allelic series) in experiment [8]; 10.8 upbm affinity estimate (log intensity, higher = more binding, comparable within an allelic series) in experiment [9]. For the same sequence, the binding signal in experiment [10] is 10.7 upbm affinity estimate (log intensity, higher = more binding, comparable within an allelic series); in [11], 8.77 upbm affinity estimate (log intensity, higher = more binding, comparable within an allelic series); in [12] it was 12.6 upbm affinity estimate (log intensity, higher = more binding, comparable within an allelic series).

Consider TCAATTAA, for which the binding signal was 10.7 upbm affinity estimate (log intensity, higher = more binding, comparable within an allelic series) in [2]; 12.4 upbm affinity estimate (log intensity, higher = more binding, comparable within an allelic series) in experiment [3]; 11.5 upbm affinity estimate (log intensity, higher = more binding, comparable within an allelic series) in experiment [4]; 9.94 upbm affinity estimate (log intensity, higher = more binding, comparable within an allelic series) in experiment [5]; 13.9 upbm affinity estimate (log intensity, higher = more binding, comparable within an allelic series) in experiment [6]; 13.3 upbm affinity estimate (log intensity, higher = more binding, comparable within an allelic series) in [8]. The binding signal in experiment [10] is 10.7 upbm affinity estimate (log intensity, higher = more binding, comparable within an allelic series); in experiment [11] it was 8.86 upbm affinity estimate (log intensity, higher = more binding, comparable within an allelic series); in experiment [12], 12.4 upbm affinity estimate (log intensity, higher = more binding, comparable within an allelic series); in experiment [13] it was 11.9 upbm affinity estimate (log intensity, higher = more binding, comparable within an allelic series).

As to AATTAATC, the binding signal in experiment [1] was 10 upbm affinity estimate (log intensity, higher = more binding, comparable within an allelic series); in [2], 10.6 upbm affinity estimate (log intensity, higher = more binding, comparable within an allelic series); in experiment [3], 12.3 upbm affinity estimate (log intensity, higher = more binding, comparable within an allelic series); in [4], 11.3 upbm affinity estimate (log intensity, higher = more binding, comparable within an allelic series); in experiment [5], 10 upbm affinity estimate (log intensity, higher = more binding, comparable within an allelic series); in experiment [6], 13.9 upbm affinity estimate (log intensity, higher = more binding, comparable within an allelic series). Further, the binding signal is 11 upbm affinity estimate (log intensity, higher = more binding, comparable within an allelic series) in experiment [9]; 8.73 upbm affinity estimate (log intensity, higher = more binding, comparable within an allelic series) in experiment [11]; 11.6 upbm affinity estimate (log intensity, higher = more binding, comparable within an allelic series) in experiment [13].

Regarding CCAGGTCC, the binding signal was 8.06 upbm affinity estimate (log intensity, higher = more binding, comparable within an allelic series) in [3]; 10.5 upbm affinity estimate (log intensity, higher = more binding, comparable within an allelic series) in experiment [10]; 7.25 upbm affinity estimate (log intensity, higher = more binding, comparable within an allelic series) in experiment [12].
